Compounds with a hit are over-represented: about 4.5% of the library has one in this group of screens.
ALR inh: blocks human ALR sulfhydryl oxidase activity. purified ALR, DTT oxidation, H2O2 HRP-luminol luminescence. inhibition, % (no concentration beside the values). 290,000 tested, 3.8% active;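 active means mean replicate inhibition above about 79%, with every replicate also reaching it, limit read from the data; inconclusive means only one of the two criteria met; inactive means mean below limit and not every replicate reaching it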
Rtt109 Vps75: C. albicans Rtt109 histone acetyltransferase inhibition; Q5AAJ8; purified Rtt109/Vps75, ThioGlo CoA-SH fluorescence, 4 h; inhibition, % at 34.9 µM; 330,000 tested, 0.16% active; AID 540336;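 active means inhibition of at least 50% in every replicate; inconclusive means best replicate reaches 50% inhibition but some replicates fall short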
Efflux pump mplx: inhibitors of Candida antifungal efflux pumps expressed in yeast; S. cerevisiae Candida pump triplex, Nile Red efflux; inhibition, % at 10 µM; 330,000 tested, 0.44% active; AID 485275;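 active means plate passing quality check with inhibition over a set limit, or well fluorescence over plate mean plus 4 SD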;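 further: Nile Red retained in pooled yeast measured as flow cytometry median fluorescence; 0% = buffer negative control and 100% = Enniatin B positive control; higher means more Nile Red kept so more efflux inhibition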
HDAC3 inhib: inhibitors of human histone deacetylase 3. inhibition, % at 8.3 µM. O15379. 320,000 tested, 0.15% active. recombinant HDAC3, fluorogenic peptide/trypsin coupled, fluorescence; in the data active means inhibition above about 26%, passing the limit was not always enough; inconclusive means no clear call, values can overlap the other calls
Rce1 inhib: inhibitors of yeast Ras-converting enzyme; calls only; Q03530; yeast membranes, quenched prenylated peptide cleavage fluorescence; 290,000 tested, 0.27% active; AID 2563;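 active means fall in fluorescence gain of 50% or more versus controls, with final raw signal at or below 3038400; inconclusive means same 50% fall but final raw signal above 3038400; inactive means fall in fluorescence gain under 50%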;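 further: plate controls were neutral control wells for no effect and wells lacking membranes for full effect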
GRK2 inh: inhibitors of human GRK2 displacing RNA aptamer | P25098 | bead flow cytometry, FAM-aptamer displacement from GRK2 | inhibition of aptamer binding, % at 10 µM | 330,000 tested, 0.59% active | AID 488847;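 active means inhibition of aptamer binding above 40%, roughly 3 SD of noise, on plates passing a quality check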;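 further: median bead fluorescence of bound FAM aptamer so fluorescent compounds give negative values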
Numbers without * were called inactive; i = inactive; ? = inconclusive; nt = no result given; + = active, no number.

SMILES	ALR inh	Rtt109 Vps75	Efflux pump mplx	HDAC3 inhib	Rce1 inhib	GRK2 inh
COc1ccc(CNC(=O)c2cccc3c2C(=O)N(Cc2cccnc2)C3)cc1	nt	-3	0	0	i	0
CC1CC(C)CN(CCCNC(=O)c2ccc3c(c2)NC(=O)CS3)C1 (stereo not drawn)	nt	-1	0	-8	i	0
N#Cc1ccccc1NC(=O)COC(=O)c1ccc(F)cc1F	nt	-2	0	-3	i	0
O=C(NCC(O)c1ccc2ccccc2c1)c1c(F)cccc1F (stereo not drawn)	1	1	0	1	i	0
COc1ccc(S(=O)(=O)NCC2CCCO2)cc1NC(=O)c1ccccc1F (stereo not drawn)	2	0	0	-5	+	0
CCOC(=O)[C@H]1[C@H]2COc3ccc(C)cc3[C@@H]2N2C(=O)c3ccccc3NC(=O)[C@@]12C	-1	0	0	6	nt	0
O=C(CSC1=NCCN1)Nc1cccc([N+](=O)[O-])c1	99*	113*	0	2	i	0
CCN(c1ccc(C)c(C)c1)S(=O)(=O)c1ccc2c(c1)CCN2C(=O)CCC(=O)O	99*	-4	0	-1	i	0
CCOC(=O)CSc1nc2sc3c(c2c(=O)n1C1CCCCC1)CCN(C)C3	100*	-6	0	6	i	1
CCN1CCN(C(=O)CNC(=O)c2nn(-c3ccc(OC)cc3)c(=O)c3ccccc23)CC1	2	1	0	7	i	0
CCCc1c(O)nc(SCC(=O)NCCc2ccc(OC)c(OC)c2)[nH]c1=O	98*	-3	0	0	i	3
CCOc1ccc(NC(=O)CCC(=O)NNC(=O)COc2ccccc2C)cc1	-32	-3	0	3	i	1
COc1cccc(OC)c1OCCCN1CCC(Cc2ccccc2)CC1	-54	2	0	-5	i	2
Cc1c(-c2cc(C(=O)O)no2)cnn1C	29	4	1	8	i	0
CCOC(=S)SCC(=O)Nc1nccs1	88*	?	0	-3	i	1
O=[N+]([O-])c1ccc(O)c(C=NNc2ccc(S(=O)(=O)O)cc2)c1	nt	4	nt	nt	nt	nt
COCCCNC(=O)c1ccc(N2CCCC2)c(NS(=O)(=O)c2ccc(C)cc2)c1	-3	-1	0	4	i	4
CCN(CC)CCNC(=S)Nc1ccc2nc(N3CCCC3)cc(C)c2c1	99*	-5	0	nt	i	0
Cc1ccc(NC(=S)NNC(=O)c2cn(C)nc2C)cc1	97*	3	0	-3	i	3
COc1ccc(NC2c3ccccc3C(=O)N2c2cccnc2)cc1Cl (stereo not drawn)	83*	7	0	-4	i	0
COc1ccc(-c2ccc(CCC(=O)O)o2)cc1	21	58*	0	4	i	2
COc1ccc(/C=N/NC(=O)C(N)=O)c(OC)c1OC	5	6	0	-7	i	0
O=C(CCl)N=c1sccn1Cc1ccc(Cl)cc1Cl	95*	-3	0	-1	i	3
Cc1ccc(NC2CCCN(C(=O)c3cc4ncccn4n3)C2)cc1C (stereo not drawn)	83*	-7	1	3	i	4
Cc1c(N=C/C=C2\N(C)c3ccccc3C2(C)C)c(=O)n(-c2ccccc2)n1C	93*	nt	0	13	i	2
SMILES	ALR inh	Rtt109 Vps75	Efflux pump mplx	HDAC3 inhib	Rce1 inhib	GRK2 inh
Cc1n[nH]c(=O)c2c(NC(=O)CSc3nncs3)oc(C)c12	14	-3	0	2	i	0
O=C(NCc1ccccc1C(F)(F)F)c1cccc2c1C(=O)c1ccc(N3CCCCC3)cc1S2(=O)=O	-1	-4	0	0	nt	0
COc1ccc(NC(=O)CNS(=O)(=O)c2cccs2)c(OC)c1	-8	63*	0	-4	i	0
COc1ccccc1CN1CCC(CNS(=O)(=O)c2cc(-c3onc(C)c3C)ccc2OC)CC1	0	5	0	6	i	0
COc1ccc(N2C(=O)CSC2c2cccs2)cc1 (stereo not drawn)	99*	-5	1	-1	i	0
CC1CCCCN1C(=O)CN1CCN(S(=O)(=O)c2ccc(Br)cc2Cl)CC1 (stereo not drawn)	-5	4	0	-2	nt	1
COc1cccc(CNS(=O)(=O)c2ccccc2Br)c1OC	nt	-6	nt	nt	nt	nt
COc1ccc(-n2c(SCC(=O)Nc3nccs3)nc3sc4c(c3c2=O)CCN(C)C4)cc1	99*	-6	0	5	i	0
CCN(CC)CCCN(C(=O)c1cccc(C)c1)c1nc(-c2ccc(OC)cc2)cs1	96*	1	0	5	i	0
COc1ccc(C(=O)Nc2ccc(S(=O)(=O)NC(C)=O)cc2)cc1[N+](=O)[O-]	99*	1	0	3	i	0
CC(NC(=O)/C(C#N)=C/c1ccc(Cl)c([N+](=O)[O-])c1)c1ccccc1 (stereo not drawn)	4	nt	0	4	+	0
O=C1c2cccc3cccc(c23)C(=O)N1CCCc1n[nH]c(=S)n1-c1ccccc1	92*	2	0	0	i	0
Cc1cn(CC(=O)NCC(C)c2ccccc2)c(=O)[nH]c1=O (stereo not drawn)	nt	1	nt	nt	nt	nt
CC(=O)NC1=C(N(C)C2CCS(=O)(=O)C2)C(=O)c2ccccc2C1=O (stereo not drawn)	7	2	0	-1	i	0
C/C(=N\NC(=O)Cc1ccc(F)cc1)c1ccc(O)cc1	99*	-2	0	-12	i	18
COc1ccc(N2C(=O)CC(SCC(=O)O)C2=O)cc1 (stereo not drawn)	-19	0	0	-8	i	0
O=C(O)CCN1c2ccccc2Sc2ccccc21	82*	0	0	-5	i	2
O=C(OCC(=O)N1CCN(C(=O)c2ccco2)CC1)c1cc(-c2ccco2)nc2ccccc12	93*	-38	0	1	i	13
O=C(CN1CCOc2ccccc21)NCc1ccc(F)cc1	98*	0	0	-5	i	2
CCOC(=O)c1ccccc1NC(=O)C1CC(=O)N(C2CCCC2)C1 (stereo not drawn)	nt	4	nt	nt	nt	nt
Cc1cc(C)c2cc(CN(Cc3ccco3)C(=S)NCC3CCCO3)c(=O)[nH]c2c1 (stereo not drawn)	96*	10	0	-4	i	0
COc1ccc(COC(=O)C2=C(C)NC(=O)NC2c2cc(Br)c(O)c(OC)c2)cc1 (stereo not drawn)	31	2	0	2	i	1
CCOC(=O)c1sc(NC(=O)CCN2CCN(CC)CC2)c(C(=O)OCC)c1C	96*	-7	0	0	i	0

Screening results as filed in PubChem BioAssay.
